Source: PubChem BioAssay AID1159580 (chemical genetic matrix, 2015)
“And” between values parts separate entries of the source, which are not always exact repeats. Equal values may be shown once. The campaign covered roughly 5,500 compounds. About 2,000 (36%) were called active. About 18% were inconclusive and are not listed. Rule as the data show it: active = normalized growth mostly below about 0.91 (no sharp cut-off); inconclusive = no clear call, values can overlap the other calls; inactive = mostly above about 0.92. Some of the results follow.

Test: chemical genetic growth profiling, strain panel (AID 1159580);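 also: tested at 20 µM; growth read once vehicle control cultures reached saturation at 30 °C; 1 = growth at the plate median or of vehicle wells; lower values mean less growth of the strain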
Conditions: S. cerevisiae deletion strains, growth OD

Measured: normalized growth

C[C@H]1[C@H](C)CC[C@]2(CO)CC[C@]3(C)C(=CCC4[C@@]5(C)CC[C@H](O)C(C)(C)C5CC[C@]43C)[C@H]12 (some centres not stated)
inactive: locus YAL021C, strain ccr4, hits give low values 1.02 | locus YAL026C, strain drs2, hits give low values 0.981 | locus YAL030W, strain snc1, hits give low values 0.997 | locus YBL061C, strain skt5, hits give low values 0.994 | locus YBR009C, strain hhf1, hits give low values 1.01 | locus YBR021W, strain FUR4, hits give low values 1.01 | locus YBR023C, strain chs3, hits give low values 0.995 | locus YBR171W, strain sec66, hits give low values 0.989 | locus YBR229C, strain ROT2, hits give low values 1.02 | locus YBR231C, strain swc5, hits give low values 0.996 | locus YBR279W, strain paf1, hits give low values 0.991 | locus YCL011C, strain gbp2, hits give low values 0.994 | locus YCL016C, strain dcc1, hits give low values 1.01 | locus YCL029C, strain bik1, hits give low values 1.06 | locus YCL061C, strain MRC1, hits give low values 1 | locus YCL069W, strain vba3, hits give low values 0.998 | locus YCR088W, strain abp1, hits give low values 0.995 | locus YDL005C, strain med2, hits give low values 0.986 | locus YDL035C, strain GPR1, hits give low values 0.994 | locus YDL040C, strain nat1, hits give low values 0.996 | locus YDL074C, strain BRE1, hits give low values 1.03 | locus YDL101C, strain DUN1, hits give low values 1.02 | locus YDL134C, strain PPH21, hits give low values 0.999 | locus YDL185W, strain tfp1, hits give low values 1.03 | locus YDL192W, strain arf1, hits give low values 1.04 | locus YDR001C, strain nth1, hits give low values 1 | locus YDR069C, strain doa4, hits give low values 0.988 | locus YDR101C, strain arx1, hits give low values 1.01 | locus YDR137W, strain rgp1, hits give low values 0.996 | locus YDR159W, strain sac3, hits give low values 1.01 | locus YDR162C, strain NBP2, hits give low values 1.01 | locus YDR195W, strain ref2 0.992 | locus YDR297W, strain sur2, hits give low values 1.01 | locus YDR318W, strain mcm21, hits give low values 1.02 | locus YDR334W, strain swr1, hits give low values 0.992 | locus YDR335W, strain msn5, hits give low values 0.999 | locus YDR388W, hits give low values 1.02 | locus YDR392W, strain spt3, hits give low values 1.03 | locus YDR502C, strain sam2, hits give low values 0.998 | locus YEL003W, strain gim4, hits give low values 1 | locus YEL037C, strain rad23, hits give low values 0.981 | locus YEL061C, strain CIN8 (second series), hits give low values 0.972 | locus YEL061C, strain CIN8, hits give low values 1.01 | locus YER015W, strain faa2, hits give low values 1 | locus YER016W, strain bim1, hits give low values 0.988 | locus YER110C, hits give low values 1.03 | locus YER111C, strain swi4, hits give low values 1.01 | locus YER155C, strain BEM2 (second series), hits give low values 0.995 | locus YER155C, strain BEM2, hits give low values 1.02 | locus YER167W, strain BCK2, hits give low values 0.994 | locus YFR010W, strain ubp6, hits give low values 0.987 | locus YGL078C, strain dbp3, hits give low values 1.01 | locus YGL086W, strain mad1, hits give low values 1.01 | locus YGL167C, strain pmr1, hits give low values 0.996 | locus YGL173C, strain kem1, hits give low values 1 | locus YGL227W, strain vid30, hits give low values 0.999 | locus YGL240W, strain doc1, hits give low values 0.975 | locus YGL248W, strain PDE1, hits give low values 1.01 | locus YGL253W, strain hxk2, hits give low values 0.995 | locus YGR135W, strain pre9, hits give low values 1.01 | locus YGR252W, strain gcn5, hits give low values 1.02 | locus YHR013C, strain ard1, hits give low values 0.982 | locus YHR027C, strain rpn1, hits give low values 1 | locus YHR030C, strain SLT2, hits give low values 1.01 and 1.03 | locus YHR079C, strain IRE1 (second series), hits give low values 1.02 | locus YHR079C, strain IRE1, hits give low values 1.04 | locus YHR094C, strain hxt1, hits give low values 1.03 | locus YHR129C, strain ARP1, hits give low values 1.02 | locus YHR142W, strain chs7, hits give low values 1.01 | locus YHR200W, strain rpn10, hits give low values 1.01 | locus YIL066C, strain RNR3, hits give low values 1.01 | locus YIL073C, strain SPO22, hits give low values 1.05 | locus YIL125W, strain kgd1, hits give low values 1.03 | locus YIR030C, strain dcg1, hits give low values 1.02 | locus YJL092W, strain hpr5, hits give low values 0.995 | locus YJL095W, strain BCK1 (second series), hits give low values 1.01 | locus YJL095W, strain BCK1, hits give low values 1.02 and 0.984 | locus YJL115W, strain asf1, hits give low values 0.991 | locus YJL129C, strain trk1, hits give low values 1 | locus YJL134W, strain LCB3, hits give low values 1.01 | locus YJL154C, strain vps35, hits give low values 0.986 | locus YJL164C, strain tpk1, hits give low values 1.01 | locus YJL166W, strain qcr8, hits give low values 0.994 | locus YJL168C, strain set2, hits give low values 1.02 | locus YJL187C, strain SWE1 (second series), hits give low values 1.02 | locus YJR043C, strain POL32, hits give low values 1 | locus YJR066W, strain TOR1, hits give low values 0.997
